# Source: article PMC9838217, “Structure of SALL4 zinc finger domain reveals link between AT-rich DNA binding and Okihiro syndrome”
# Residue numbers refer to the chain shown, from its start.
# How the values were obtained:
# Assay in all cases: HT-SELEX; high values mean tight binding
# Settings in all cases: protein: recombinant; vector His6-GST; dsDNA, one strand shown
# SALL4 ZFC4 WT (HT-SELEX) = target: T1, SALL4 ZFC4 WT (HT-SELEX) (Mus musculus, UniProt Q8BX22 870-940)
# T1 sequence: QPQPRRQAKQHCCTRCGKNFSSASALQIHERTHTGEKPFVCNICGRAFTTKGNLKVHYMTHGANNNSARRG
# How it was run: (§1)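 Library DNA (1.5 µg in cycle one, 200 ng in later cycles) was incubated with 1 µg of purified recombinant mouse SALL4 zinc finger cluster 4, residues 870–940, in 100 µl buffer (10 mM Tris–HCl pH 7.5, 50 mM NaCl, poly(dI-dC), DTT) at room temperature for 10 min. Up to 6 rounds of Ni2+ bead capture, washing, PCR amplification and reselection were run in triplicate. Reads from MiSeq sequencing were scanned for 6-mers. For each canonical k-mer, binding signal is its read fraction as fold change versus the original random library.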
# [1] = target: T2, SALL4 ZFC4 R900W (HT-SELEX) (Mus musculus, UniProt Q8BX22 870-940, R900W)
# T2 sequence: T1 sequence with R31W
# How it was run: as §1
# [2] = target: T3, SALL4 ZFC4 G921D (HT-SELEX) (Mus musculus, UniProt Q8BX22 870-940, G921D)
# T3 sequence: T1 sequence with G52D
# How it was run: as §1
Sequence,binding signal (SALL4 ZFC4 WT (HT-SELEX)) [fold-change vs cycle 0],binding signal [1] [fold-change vs cycle 0],binding signal [2] [fold-change vs cycle 0]
AACGAC,0.568 ± 0.0525,0.668 ± 0.0478,0.771 ± 0.0138
CATCCG,0.395 ± 0.00447,0.448 ± 0.0185,0.567 ± 0.0534
AAGAGT,1.418 ± 0.0105,1.59 ± 0.0431,1.48 ± 0.0973
AGTGTC,0.664 ± 0.023,0.81 ± 0.0199,0.9 ± 0.0262
AATTGA,1.92 ± 0.0967,1.88 ± 0.0991,1.75 ± 0.142
GACTAC,0.777 ± 0.0619,0.891 ± 0.0393,0.967 ± 0.0652
CTTTTA,1.77 ± 0.0546,1.86 ± 0.125,1.63 ± 0.122
CCTGCA,0.34 ± 0.0217,0.407 ± 0.0271,0.515 ± 0.0759
CGTCTC,0.379 ± 0.0073,0.467 ± 0.0242,0.574 ± 0.0434
CGGAAG,0.465 ± 0.0113,0.58 ± 0.0281,0.707 ± 0.0759
AAAGGG,0.754 ± 0.0569,0.891 ± 0.0422,0.879 ± 0.0118
GTAGTA,1.29 ± 0.036,1.41 ± 0.0747,1.33 ± 0.0906
ATTAGG,1.38 ± 0.0909,1.48 ± 0.0913,1.4 ± 0.0983
AGTGAC,0.776 ± 0.012,0.91 ± 0.0317,0.973 ± 0.0424
CTTGCC,0.3123 ± 0.00236,0.384 ± 0.0251,0.501 ± 0.0709
GAGATA,1.52 ± 0.0868,1.54 ± 0.105,1.45 ± 0.133
AAACCA,1.14 ± 0.0582,1.23 ± 0.0362,1.24 ± 0.0488
CCTAGA,0.844 ± 0.0425,0.937 ± 0.0552,0.97 ± 0.04
ATTCGG,0.592 ± 0.0176,0.669 ± 0.0177,0.753 ± 0.0617
CGGTAA,0.676 ± 0.0195,0.74 ± 0.026,0.792 ± 0.0302

Sequence,binding signal (SALL4 ZFC4 WT (HT-SELEX)) [fold-change vs cycle 0],binding signal [1] [fold-change vs cycle 0],binding signal [2] [fold-change vs cycle 0]
CTATAA,2.19 ± 0.104,1.95 ± 0.0822,1.74 ± 0.119
CTCTAA,1.25 ± 0.0589,1.39 ± 0.103,1.36 ± 0.0965
ATGACG,0.724 ± 0.0223,0.789 ± 0.0467,0.852 ± 0.0204
ATGACA,1.36 ± 0.0915,1.41 ± 0.0578,1.39 ± 0.11
ATAATG,2.28 ± 0.148,2.02 ± 0.123,1.81 ± 0.182
ACCAGG,0.477 ± 0.0177,0.564 ± 0.0161,0.658 ± 0.055
CAATTG,1.09 ± 0.0289,1.247 ± 0.0104,1.28 ± 0.0217
ATCATA,2.91 ± 0.29,2.08 ± 0.118,1.88 ± 0.177
ACAGTG,0.745 ± 0.062,0.869 ± 0.0495,0.895 ± 0.0488
CAGGTA,0.825 ± 0.0117,0.927 ± 0.0176,0.973 ± 0.0448
ATAGGA,1.48 ± 0.0224,1.56 ± 0.056,1.45 ± 0.0712
AACAAG,1.28 ± 0.0479,1.5 ± 0.0772,1.39 ± 0.0671
TCGTCA,0.675 ± 0.0174,0.765 ± 0.0313,0.852 ± 0.012
AAGACA,1.28 ± 0.0466,1.42 ± 0.0793,1.35 ± 0.0674
CATTGC,0.645 ± 0.0305,0.712 ± 0.0136,0.825 ± 0.0379
CTCCGA,0.382 ± 0.00698,0.433 ± 0.0122,0.589 ± 0.0734
AATAAC,2.58 ± 0.181,2.03 ± 0.114,1.79 ± 0.168
CAAGTA,1.28 ± 0.0466,1.42 ± 0.0751,1.34 ± 0.0943
ATGTTC,1.28 ± 0.0355,1.37 ± 0.0462,1.36 ± 0.0792
AACCAA,1.22 ± 0.0287,1.31 ± 0.0414,1.28 ± 0.0656

Sequence,binding signal (SALL4 ZFC4 WT (HT-SELEX)) [fold-change vs cycle 0],binding signal [1] [fold-change vs cycle 0],binding signal [2] [fold-change vs cycle 0]
CTACTC,0.863 ± 0.0395,0.998 ± 0.0566,0.992 ± 0.0109
GCCTAA,0.547 ± 0.0354,0.643 ± 0.0255,0.746 ± 0.0372
TCGAAA,0.999 ± 0.0813,1.02 ± 0.0328,1.06 ± 0.0355
CAGACA,0.66 ± 0.0364,0.798 ± 0.012,0.862 ± 0.0574
GTCGAA,0.506 ± 0.0326,0.599 ± 0.0193,0.7 ± 0.0299
CTGTTA,1.37 ± 0.0494,1.47 ± 0.0717,1.39 ± 0.112
TATCCA,1.41 ± 0.0597,1.44 ± 0.0638,1.34 ± 0.0962
CCGTAC,0.377 ± 0.0221,0.458 ± 0.015,0.544 ± 0.0408
AAAGCG,0.393 ± 0.0227,0.489 ± 0.0338,0.601 ± 0.0731
AATTAG,1.92 ± 0.0642,1.97 ± 0.0604,1.75 ± 0.104
AGTGAG,0.933 ± 0.017,1.03 ± 0.0394,1.05 ± 0.0473
ACCTAA,1.36 ± 0.0814,1.46 ± 0.0702,1.37 ± 0.0509
TCCGGA,0.375 ± 0.0195,0.451 ± 0.0492,0.552 ± 0.107
ACCTTA,1.43 ± 0.0462,1.6 ± 0.0314,1.44 ± 0.0668
CACGTA,0.686 ± 0.0318,0.787 ± 0.0109,0.842 ± 0.0109
TATTGA,2.22 ± 0.167,2 ± 0.134,1.83 ± 0.179
ACGTAC,0.714 ± 0.0363,0.825 ± 0.0331,0.862 ± 0.022
CATTCC,0.85 ± 0.0367,0.949 ± 0.0747,0.981 ± 0.031
AAGCCA,0.541 ± 0.0136,0.628 ± 0.0233,0.751 ± 0.0535
GGCTAA,0.523 ± 0.0366,0.619 ± 0.0212,0.728 ± 0.0327
